Compounds with a hit are over-represented: about 28% of the library has one in this group of screens.
PTK2B oligo ant: antagonists of Pyk2 self-association, primary screen, Q293 cells, FERM NanoBiT luminescence, HTS; 99,000 tested, 0.83% active; AID 1347419, 2020; z-score (the deposit names both 25 µM and 10 µM); stronger effect = lower value;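 active means Z-score of -3 or lower, scaled per plate to the spread of control and sample wells; inactive means z-score above -3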;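 further: negative z-score means lost luminescence so less FERM oligomerization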
Target sequence (Q14289 whole entry, looked up): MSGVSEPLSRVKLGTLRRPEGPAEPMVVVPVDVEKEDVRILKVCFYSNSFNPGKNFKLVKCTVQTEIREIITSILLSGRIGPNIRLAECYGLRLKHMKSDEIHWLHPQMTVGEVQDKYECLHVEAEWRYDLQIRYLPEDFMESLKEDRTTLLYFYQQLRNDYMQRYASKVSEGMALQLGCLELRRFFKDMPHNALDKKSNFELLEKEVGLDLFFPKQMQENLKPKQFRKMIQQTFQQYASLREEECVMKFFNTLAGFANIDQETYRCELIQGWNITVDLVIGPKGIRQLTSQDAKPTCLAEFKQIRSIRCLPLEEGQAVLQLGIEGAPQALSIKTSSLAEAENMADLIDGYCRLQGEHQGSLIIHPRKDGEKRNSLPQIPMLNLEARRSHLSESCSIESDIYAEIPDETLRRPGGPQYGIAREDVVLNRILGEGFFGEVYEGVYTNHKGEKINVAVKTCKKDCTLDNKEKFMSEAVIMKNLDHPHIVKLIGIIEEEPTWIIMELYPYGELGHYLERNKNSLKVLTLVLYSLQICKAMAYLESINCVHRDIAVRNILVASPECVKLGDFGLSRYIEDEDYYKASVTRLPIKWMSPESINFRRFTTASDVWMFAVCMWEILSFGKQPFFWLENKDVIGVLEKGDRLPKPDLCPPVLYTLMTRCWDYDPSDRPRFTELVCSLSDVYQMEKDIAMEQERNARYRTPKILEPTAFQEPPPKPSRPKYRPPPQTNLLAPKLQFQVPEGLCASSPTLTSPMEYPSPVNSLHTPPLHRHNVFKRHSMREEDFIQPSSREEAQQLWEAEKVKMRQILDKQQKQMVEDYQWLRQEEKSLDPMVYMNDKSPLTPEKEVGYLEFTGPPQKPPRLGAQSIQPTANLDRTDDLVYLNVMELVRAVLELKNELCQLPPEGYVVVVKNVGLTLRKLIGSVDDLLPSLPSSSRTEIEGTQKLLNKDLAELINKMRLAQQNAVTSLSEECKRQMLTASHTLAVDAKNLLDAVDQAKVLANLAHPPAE
CYP2C9 inh: blockers of cytochrome P450 2C9 activity – biochemical, luminescence, ADME assay, primary screen | 96,000 tested, 20% active | inhibition, % at 5 µM | CYP2C9 Supersomes, luciferin-H conversion | P11712;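 active means blocking of liver enzyme CYP2C9 beyond about 50% at 5 µM, limit read from the data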
CYP2C19 activ: human CYP2C19 activators, primary screen, biochemical, luminescence; recombinant CYP2C19, luciferin-H EGE luminescence; stronger effect = higher value; 0 = fully inhibited enzyme, 1 = untreated enzyme; Cytochrome P450 2C19 (Homo sapiens), P33261; activation factor at 5 µM; 96,000 tested, under 10 active;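 active means activation factor of at least 2 at 5 µM in the primary screen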
CYP2C9 act: human CYP2C9 activators, primary screen, biochemical, luminescence; Cytochrome P450 2C9 (Homo sapiens), P11712; recombinant CYP2C9, luciferin-H conversion; stronger effect = higher value; factor 1 = untreated enzyme, 0 = blocked; activation factor at 5 µM; 96,000 tested, 1.4% active;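 active means activation factor of 2 or more for CYP2C9 at a 5 µM dose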
CYP2C19 inhib: blockers of cytochrome P450 2C19 activity – biochemical, luminescence, ADME assay, primary screen; P33261; CYP2C19 Supersomes, luciferin-H EGE luminescence, 30 min; inhibition, % at 5 µM; 96,000 tested, 21% active; AID 778, 2007;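 active means CYP2C19 inhibition above a set limit at 5 µM in the primary screen, cut at about 50% in these data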
Of the large screens only hits and unclear results are named; the others gave an inactive call.

O=C(O)C1C2C=CC(O2)C1C(=O)NCCC1=CCCCC1 (stereo not drawn)	none (no result: CYP2C9 inh, CYP2C19 activ, CYP2C9 act, CYP2C19 inhib)
Cc1cc(C2N=C(N)Nc3nc4ccccc4n32)c(C)n1-c1ccccc1Cl (stereo not drawn)	CYP2C9 inh 80, CYP2C19 inhib 69
C/C(N)=C(/C#N)C(=O)CSc1nnc(SCc2ccc(Cl)cc2)s1	CYP2C9 inh 71
CCCc1nc2c(nnn2Cc2ccccc2F)c(=O)[nH]1	CYP2C19 inhib 89
O=C(O)COc1ccc(=O)n(-c2ccccc2)n1	none
CC(C)(C)c1[nH]nc2c1C(C1C=CCCC1)C(C#N)=C(N)O2 (stereo not drawn)	none
CCCCn1c(-c2ccccc2)cnc1SCC(=O)NCCc1ccc(OC)c(OC)c1	CYP2C9 inh 89.6, CYP2C19 inhib 95.5
CCOC(=O)N1CCN(C(=O)c2ccccc2CCc2ccccc2)CC1	CYP2C9 inh 87, CYP2C19 inhib 77
Cc1cc(C)cc(OCC(=O)OCC(=O)c2c(N)n(C)c(=O)n(C)c2=O)c1	none
Cc1cc(C(=O)CNCc2ccco2)c(C)n1-c1ccc(F)cc1	CYP2C19 inhib 51.1
O=C(c1ccccc1Cl)N1CCN(c2ccccn2)CC1	CYP2C9 inh 78, CYP2C19 inhib 82
CC(=O)/C(=N\Nc1ccc(C)cc1)N1CCOCC1	CYP2C19 inhib 80
COc1ccc(CN(C(=O)Cc2cccs2)C(C(=O)NC2CCCC2)c2ccncc2)cc1 (stereo not drawn)	CYP2C9 inh 67, CYP2C19 inhib 80
COC(=O)c1ccccc1NC(=O)CN1CCC(NC(=O)c2ccc(C)cc2)CC1	CYP2C9 inh 67.2, CYP2C19 inhib 87.7
O=C(CSCc1c(F)cccc1Cl)NCc1cccnc1	none (no result: CYP2C9 inh, CYP2C19 activ, CYP2C9 act, CYP2C19 inhib)
CCOc1ccc(-c2nnn(CC(=O)NCCc3c[nH]c4ccccc34)n2)cc1	none
CCOC(=O)c1c(NC(=O)C(F)(OC)C(F)(F)F)sc(C(=O)N2CCCCC2)c1C (stereo not drawn)	CYP2C9 inh 76.3
CCOc1ccc(N(CC(=O)NCc2ccco2)S(=O)(=O)c2ccc(OC)c(OC)c2)cc1	CYP2C9 inh 62, CYP2C19 inhib 98
CCn1cnc2cc(NCc3ccc(C)cc3)ccc21	CYP2C19 inhib 74.9
O=C(Oc1ccc(OC(=O)c2ccco2)c(S(=O)(=O)c2ccc(Br)cc2)c1)c1ccco1	CYP2C9 inh 72, CYP2C19 inhib 64
COc1ccc(C(C(=O)NC2CCCC2)N(Cc2ccccc2)C(=O)c2nsc(Cl)c2Cl)cc1 (stereo not drawn)	CYP2C9 inh 64, CYP2C19 inhib 61
CCOC(=O)c1c(N)sc2c(OC)c(Br)ccc12	CYP2C9 inh 63.2
C=CCOC(=O)Nc1c(C(=O)OC)[nH]c2ccc(Cl)cc12	none
COCC(C)NC(=O)CSc1nc(-c2ccccc2)c(-c2ccccc2)o1 (stereo not drawn)	CYP2C19 inhib 59
Cc1ccc(-c2csc(N(CCCN3CCOCC3)C(=O)c3ccco3)n2)cc1	CYP2C9 inh 92, CYP2C19 inhib 87
Cn1cccc1CC(=O)N/N=C\c1c2ccccc2cc2ccccc12	CYP2C19 inhib 51.6
c1ccc(-c2noc(CSc3nnc(Cc4cccs4)n3-c3ccccc3)n2)cc1	none (no result: CYP2C9 inh, CYP2C19 activ, CYP2C9 act, CYP2C19 inhib)
COC(=O)c1ccccc1NC(=O)CN(C)S(=O)(=O)c1cc(C)ccc1OC	CYP2C9 inh 67, CYP2C19 inhib 94
O=C(O)C1CC=CCC1C(=O)NCCc1cccc(Cl)c1 (stereo not drawn)	none
O=C(NC(C(=O)c1ccccc1)n1ccc(=O)[nH]c1=O)c1ccccc1 (stereo not drawn)	none
CCc1ccccc1N(CC(=O)N/N=C/c1ccc(OC(=O)OC)c(OC)c1)S(C)(=O)=O	CYP2C9 inh 50
Cc1ccc(C(C(=O)NC2CCCC2)N2CCCC(C)C2)cc1 (stereo not drawn)	none (no result: PTK2B oligo ant)
COc1ccccc1N1CCN(CC(=O)c2c(C)[nH]c3cc(C)ccc23)CC1	CYP2C19 inhib 62
COc1ccc(-n2c(N)c(C(=O)NCC3CCCO3)c3nc4ccccc4nc32)c(OC)c1 (stereo not drawn)	CYP2C9 inh 55
COc1ccc(S(=O)(=O)Nc2ccc(NC(C)=O)cc2)cc1OC	CYP2C9 inh 67.3, CYP2C19 inhib 95.0
O=C(C/C=N/OCc1c(Cl)cccc1Cl)c1ccc(Cl)cc1	none
O=C(CSc1ccc2c(c1)OCCO2)Nc1ncc(Cl)cc1Cl	CYP2C9 inh 82, CYP2C19 inhib 76
COc1ccc(C(=O)NCC(=O)OCc2cccc(Br)c2)cc1	CYP2C19 inhib 55
CC(C)NCCOCCOc1ccccc1F	none
CN(C)c1ccc(C(=O)C(O)c2ccc(C(C)(C)C)cc2)cc1 (stereo not drawn)	none
CC(C)NC(=O)C(C)n1cccc1C(=O)c1ccccc1 (stereo not drawn)	CYP2C9 inh 55
CCOC(=O)C1C(=O)Oc2ccc3ccccc3c2C1C1CCOC1=O (stereo not drawn)	CYP2C19 inhib 60 (no result: PTK2B oligo ant)
COc1nnc(-c2ccc(N3CCOCC3)c(NC(=O)c3ccc(C)cc3)c2)c2ccccc12	none
COc1ccc(OC)c(Nc2nc(N)nc(CSc3nnc(N)s3)n2)c1	none
COc1ccc(-n2nnnc2SCC(=O)Nc2cccc(C)n2)cc1OC	CYP2C9 inh 58
C=CCn1c(N)c(C(=O)NCC2CCCO2)c2nc3ccccc3nc21 (stereo not drawn)	none
CSc1nc2c(c(-c3ccccc3)c1C#N)CCC2	none (no result: CYP2C9 inh, CYP2C19 activ, CYP2C9 act, CYP2C19 inhib)
COc1ccc2c(CC(=O)Nc3ccc(OC)c(NS(=O)(=O)c4ccc(F)cc4)c3)coc2c1	CYP2C9 inh 74, CYP2C19 inhib 72
O=C(CCC(=O)c1ccc(F)cc1)Nc1cc(Cl)cc(Cl)c1	CYP2C19 inhib 52
Nc1ccc2nc3n(c(=O)c2c1)CCC3	none (no result: PTK2B oligo ant)
Cc1ccc(C(=O)Nc2cccc(N(C)S(C)(=O)=O)c2)cc1S(=O)(=O)Nc1ccccc1	PTK2B oligo ant -3.1, CYP2C9 inh 72
Cc1cccc2cc(CN(CC3CCCO3)C(c3nnnn3Cc3ccco3)C(C)C)c(=O)[nH]c12 (stereo not drawn)	none
CC(=O)N1CCN=C1SCc1ccc(Br)cc1	CYP2C9 inh 62, CYP2C19 inhib 54 (no result: PTK2B oligo ant)
CCOC(=O)N1CCN(C(=O)CSc2nc3c(cnn3-c3ccc(Cl)cc3)c(=O)[nH]2)CC1	CYP2C9 inh 68 (no result: PTK2B oligo ant)
CSc1ccccc1NC(=O)CN(C1CCCCC1)S(C)(=O)=O	CYP2C9 inh 90, CYP2C19 inhib 93
CCOC(=O)c1c(C)[nH]c(C(=O)OC)c1CCC(=O)OC	none
COc1ccc(S(=O)(=O)c2c(N)n(Cc3ccco3)c3nc4ccccc4nc23)cc1	none
CCC(C)n1c(SCC(=O)NC(=O)Nc2ccc3c(c2)OCCO3)nc2ccccc2c1=O (stereo not drawn)	CYP2C9 inh 90
O=C(COc1ccc(S(=O)(=O)N2CCOCC2)cc1)Nc1ccccc1C(F)(F)F	none
CCOc1cc(/C=N/NC(=O)CN2CCOCC2)ccc1OCc1ccc(Cl)cc1	none
O=C(NCc1cccnc1)c1ccc(S(=O)(=O)N2CCOCC2)cc1	none
Cc1cc(C)cc(CC(Cc2nc3ccccc3[nH]2)c2nc3ccccc3[nH]2)c1 (stereo not drawn)	CYP2C9 inh 77, CYP2C19 inhib 97
Cc1cccc(C(=O)Oc2ccc(/C=N/O)cc2)c1	none (no result: CYP2C9 inh, CYP2C19 activ, CYP2C9 act, CYP2C19 inhib)
COc1cc(C(=O)NCc2ccco2)c(Br)c(OC)c1OC	none

Source: PubChem BioAssay (Sanford-Burnham Center for Chemical Genomics)
